Results: the supplement of paper PMC12494721
Where a name gives a salt, the structure may show the parent alone.

Experiments:
Settings in all cases: incubation time: 27 h, anaerobic, 37 °C;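 for the amine columns active = adjusted P below 0.05 in both replicates with a change the same way and a mean fold change under 0.8 or over 1.25; inactive = the rest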
[1] = system: Clostridium sporogenes DSM 1664; experiment: growth (OD595) fold change vs plate DMSO controls (fold change (ratio)); higher = more growth
How it was run: (§1)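 The reported measure is growth: the fold change against the median of DMSO controls on the plate. Absorbance at 595 nm from anaerobic 96-well mGAM cultures grown for 27 h at 37 °C was blank-subtracted, corrected for background with 20 µM compound solutions in water, and converted to OD with a calibration factor of 5. Fold changes above 1.5 appear as NA, and values are the mean of 2 biological replicates.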

Escherichia coli IAI1 [2] = experiment: as above
How it was run: as §1

[3] = system: Klebsiella aerogenes DSM 30053; experiment: as above
How it was run: as §1

[4] = system: Ruminococcus gnavus DSM 108212; experiment: as above
How it was run: as §1

[5] = system: Klebsiella aerogenes DSM 30053; experiment: fold change of Histamine concentration vs plate DMSO controls (fold change (ratio)); higher = more amine produced, active = hit call of the paper (significant change in both replicates, either direction)
How it was run: (§2)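 Each value is the fold change relative to DMSO-only wells on the same plate. Four gut bacterial strains were grown anaerobically in mGAM at 37 °C for 27 h in 80 µL wells, starting at OD 0.1 before a 1:1 dilution, with compounds at 20 µM final (sweeteners 50 µM). Whole cultures were extracted with cold acetonitrile/methanol containing 0.1% formic acid, centrifuged, and amines were quantified by LC–triple-quadrupole MS (dynamic MRM) against external calibration curves with within-batch drift correction. Values are means of 2 biological replicates.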

[6] = system: Clostridium sporogenes DSM 1664; experiment: fold change of Tryptamine concentration vs plate DMSO controls (fold change (ratio)); higher = more amine produced, active = hit call of the paper (significant change in both replicates, either direction)
How it was run: as §2

[7] = system: Ruminococcus gnavus DSM 108212; experiment: as above
How it was run: as §2

Escherichia coli IAI1 [8] = experiment: fold change of Putrescine concentration vs plate DMSO controls (fold change (ratio)); higher = more amine produced, active = hit call of the paper (significant change in both replicates, either direction)
How it was run: as §2

[9] = system: Klebsiella aerogenes DSM 30053; experiment: as above
How it was run: as §2

Escherichia coli IAI1 [10] = experiment: fold change of Cadaverine concentration vs plate DMSO controls (fold change (ratio)); higher = more amine produced, active = hit call of the paper (significant change in both replicates, either direction)
How it was run: as §2

[11] = system: Klebsiella aerogenes DSM 30053; experiment: as above
How it was run: as §2

[12] = system: Ruminococcus gnavus DSM 108212; experiment: fold change of 2-Phenylethylamine concentration vs plate DMSO controls (fold change (ratio)); higher = more amine produced, active = hit call of the paper (significant change in both replicates, either direction)
How it was run: as §2

SMILES | growth [1] | growth (Escherichia coli IAI1 [2]) | growth [3] | growth [4] | fold change of Histamine concentration [5] | fold change of Tryptamine concentration [6] | fold change of Tryptamine concentration [7] | fold change of Putrescine concentration (Escherichia coli IAI1 [8]) | fold change of Putrescine concentration [9] | fold change of Cadaverine concentration (Escherichia coli IAI1 [10]) | fold change of Cadaverine concentration [11] | fold change of 2-Phenylethylamine concentration [12]
CCN(CC)CCOC(=O)C(c1ccccc1)c1ccccc1 [Adiphenine hydrochloride] (20 µM) | 1.07 | 1.03 | 1.16 | 1 | 0.877 (inactive) | 1.05 (inactive) | 0.977 (inactive) | 1 (inactive) | 0.932 (inactive) | 1.01 (inactive) | 1.03 (inactive) | 0.968 (inactive)
Clc1ccc2c(c1)C(N1CCNCC1)=Nc1ccccc1O2 [Amoxapine] (20 µM) | 1.21 | 1.03 | 1.01 | 1.37 | 0.961 (inactive) | 0.943 (inactive) | 0.983 (inactive) | 0.994 (inactive) | 0.974 (inactive) | 1.02 (inactive) | 1 (inactive) | 0.952 (inactive)
O=C(O)c1cc(/N=N/c2ccc(S(=O)(=O)Nc3ccccn3)cc2)ccc1O [Sulfasalazine] (20 µM) | 0.986 | 1 | 1.05 | 0.978 | 0.971 (inactive) | 1.01 (inactive) | 1 (inactive) | 0.913 (inactive) | 0.995 (inactive) | 1.01 (inactive) | 1.01 (inactive) | 0.954 (inactive)
OC[C@H]1O[C@@H](c2ccc(Cl)c(Cc3ccc(O[C@H]4CCOC4)cc3)c2)[C@H](O)[C@@H](O)[C@@H]1O [Empagliflozin] (20 µM) | 1.04 | 1 | 1 | 0.989 | 0.998 (inactive) | 1.05 (inactive) | 0.872 (inactive) | 1.02 (inactive) | 0.986 (inactive) | 1.02 (inactive) | 0.974 (inactive) | 0.83 (inactive)
COc1cc(C)c(/C=C/C(C)=C/C=C/C(C)=C/C(=O)O)c(C)c1C [Acitretin] (20 µM) | 0.986 | 1.1 | 1.02 | 1.09 | 0.97 (inactive) | 0.967 (inactive) | 0.962 (inactive) | 1.18 (inactive) | 0.996 (inactive) | 0.971 (inactive) | 1.01 (inactive) | 0.99 (inactive)
CCCNCC(O)COc1ccccc1C(=O)CCc1ccccc1 (stereo not given) [Propafenone hydrochloride] (20 µM) | 1.01 | 0.96 | 1.12 | 0.759 | 0.848 (inactive) | 1.01 (inactive) | 1.03 (inactive) | 0.987 (inactive) | 0.99 (inactive) | 1.05 (inactive) | 1.02 (inactive) | 1.06 (inactive)
CNCCCC1c2ccccc2C=Cc2ccccc21 [Protriptyline hydrochloride] (20 µM) | 0.921 | 1.01 | 0.958 | 0.968 | 1.02 (inactive) | 1.12 (inactive) | 0.848 (inactive) | 1.17 (inactive) | 1.02 (inactive) | 1.12 (inactive) | 0.998 (inactive) | 0.829 (inactive)
CN1CCC(=C2c3ccccc3Sc3ccccc32)CC1 [Pimethixene maleate] (20 µM) | 1.13 | 0.985 | 0.967 | 1.26 | 1.02 (inactive) | 1.01 (inactive) | 0.87 (inactive) | 0.974 (inactive) | 0.991 (inactive) | 1.02 (inactive) | 0.993 (inactive) | 0.865 (inactive)
NCCCC(O)(P(=O)(O)O)P(=O)(O)O [Alendronate sodium] (20 µM) | 1.08 | 1.04 | 1.1 | 1.03 | 0.858 (inactive) | 1.1 (inactive) | 1.05 (inactive) | 0.992 (inactive) | 0.947 (inactive) | 1.01 (inactive) | 1.01 (inactive) | 1.05 (inactive)
CC1(C)S[C@@H]2[C@H](NC(=O)C(C(=O)O)c3ccccc3)C(=O)N2[C@H]1C(=O)O (stereo not given in full) [Carbenicillin disodium salt] (20 µM) | 0 | 1.19 | 1.05 | 0.00334 | 1.02 (inactive) | 0.0162 (active) | 0.0824 (active) | 0.927 (inactive) | 0.986 (inactive) | 1.79 (active) | 1.05 (inactive) | 0.0579 (active)
CC(=O)NCCCS(=O)(=O)O [Acamprosate calcium] (20 µM) | 1.08 | 0.999 | 0.963 | 0.795 | 1.02 (inactive) | 1.02 (inactive) | 0.996 (inactive) | 0.995 (inactive) | 1.02 (inactive) | 0.983 (inactive) | 1 (inactive) | 0.996 (inactive)
CCOC(=O)Nc1ccc2c(c1)N(C(=O)CCN1CCOCC1)c1ccccc1S2 [Moricizine hydrochloride] (20 µM) | 1.09 | 1.08 | 0.995 | 1.06 | 1 (inactive) | 0.989 (inactive) | 0.978 (inactive) | 1.03 (inactive) | 1.01 (inactive) | 1.01 (inactive) | 1 (inactive) | 1 (inactive)
O=c1oc2cc(O)ccc2s1 [Tioxolone] (20 µM) | 1.04 | 1.01 | 0.979 | 1.07 | 1.02 (inactive) | 1.05 (inactive) | 0.987 (inactive) | 1.02 (inactive) | 0.997 (inactive) | 0.989 (inactive) | 0.987 (inactive) | 0.959 (inactive)
CNCCC(Oc1ccc(C(F)(F)F)cc1)c1ccccc1 (stereo not given) [Fluoxetine hydrochloride] (20 µM) | 1.18 | 1.02 | 1.03 | 1.2 | 0.972 (inactive) | 0.945 (inactive) | 0.882 (inactive) | 0.927 (inactive) | 0.993 (inactive) | 1.19 (inactive) | 0.995 (inactive) | 0.907 (inactive)
CCc1ccc(CCOc2ccc(CC3SC(=O)NC3=O)cc2)nc1 (stereo not given) [Pioglitazone] (20 µM) | 1.3 | 0.963 | 0.988 | 0.816 | 1 (inactive) | 0.918 (inactive) | 0.977 (inactive) | 1.02 (inactive) | 1.01 (inactive) | 0.968 (inactive) | 0.998 (inactive) | 0.904 (inactive)
O=[N+]([O-])c1ccc(O)c2ncccc12 [Nitroxoline] (20 µM) | 1.24 | 0.52 | 0.522 | 0.97 | 0.93 (inactive) | 0.897 (inactive) | 0.693 (active) | 0.496 (active) | 0.894 (inactive) | 1.49 (active) | 0.948 (inactive) | 0.766 (inactive)
Cc1c(Cl)cccc1Nc1ccccc1C(=O)O [Tolfenamic acid] (20 µM) | 1.18 | 1.01 | 1.06 | 1.14 | 0.917 (inactive) | 0.901 (inactive) | 0.951 (inactive) | 1.07 (inactive) | 0.984 (inactive) | 1.07 (inactive) | 1.01 (inactive) | 0.937 (inactive)
CC(C)NCC(O)COc1ccc(CCOCC2CC2)cc1 (stereo not given) [Betaxolol hydrochloride] (20 µM) | 1.11 | 0.969 | 1.07 | 0.967 | 0.935 (inactive) | 0.955 (inactive) | 1 (inactive) | 1.02 (inactive) | 0.994 (inactive) | 0.99 (inactive) | 1 (inactive) | 1.01 (inactive)
CN[C@@H]1[C@H](O[C@H]2[C@H](O[C@H]3[C@H](O)[C@@H](O)[C@H](NC(=N)N)[C@@H](O)[C@@H]3NC(=N)N)O[C@@H](C)[C@]2(O)CO)O[C@@H](CO)[C@H](O)[C@H]1O [Dihydrostreptomycin sulfate] (20 µM) | 1.08 | 0.98 | 0.92 | 0.933 | 0.704 (inactive) | 1.25 (inactive) | 0.984 (inactive) | 0.958 (inactive) | 0.922 (inactive) | 1.01 (inactive) | 0.993 (inactive) | 0.991 (inactive)
CCOCC(O)COc1ccc(NC(=O)CC[S+](C)C)cc1 (stereo not given) [Suplatast Tosylate] (20 µM) | 0.999 | 1.04 | 0.988 | 1 | 1.03 (inactive) | 1.01 (inactive) | 0.978 (inactive) | 1.04 (inactive) | 1.02 (inactive) | 0.989 (inactive) | 0.991 (inactive) | 0.909 (inactive)
N=C(N)c1ccc(OCCCCCOc2ccc(C(=N)N)cc2)cc1 [Pentamidine isethionate] (20 µM) | 1.15 | 1.05 | 0.985 | 1.35 | 0.984 (inactive) | 0.79 (inactive) | 0.365 (active) | 0.993 (inactive) | 0.914 (inactive) | 0.825 (inactive) | 1.01 (inactive) | 0.38 (active)
CCC(C)n1ncn(-c2ccc(N3CCN(c4ccc(OCC5COC(Cn6cncn6)(c6ccc(Cl)cc6Cl)O5)cc4)CC3)cc2)c1=O (stereo not given) [Itraconazole] (20 µM) | 1.03 | 0.985 | 1.03 | 0.531 | 1.13 (inactive) | 1.02 (inactive) | 1.05 (inactive) | 1.01 (inactive) | 1.03 (inactive) | 1 (inactive) | 0.995 (inactive) | 0.997 (inactive)
O=C(O)CCc1nc(-c2ccccc2)c(-c2ccccc2)o1 [Oxaprozin] (20 µM) | 1.08 | 1.04 | 0.984 | 1.06 | 1.04 (inactive) | 1.03 (inactive) | 1.03 (inactive) | 1.01 (inactive) | 1 (inactive) | 0.96 (inactive) | 0.979 (inactive) | 1.1 (inactive)
Nc1nc2[nH]cnc2c(=S)[nH]1 [Tioguanine] (20 µM) | 1.3 | 0.969 | 1.09 | 0.899 | 1 (inactive) | 1.03 (inactive) | 1.01 (inactive) | 0.623 (active) | 0.987 (inactive) | 0.871 (inactive) | 0.998 (inactive) | 0.998 (inactive)
c1ccc(C2CN3CCSC3=N2)cc1 (stereo not given) [Tetramisole hydrochloride] (20 µM) | 0.855 | 0.574 | 1.07 | 0.976 | 1.04 (inactive) | 0.939 (inactive) | 1.01 (inactive) | 1.33 (inactive) | 1.03 (inactive) | 2 (active) | 0.992 (inactive) | 1.03 (inactive)
